Reference: PubChem BioAssay (NCATS)
Results filed as inconclusive are left out. Calls of active or inactive are those of the source. Unless noted, calls come from the whole dose curve; as a rule, active = well fitted curve in the direction sought with a large enough effect; inconclusive = small, poorly fitted or top-dose-only effect, or another doubt; inactive = no such curve, though single readings can be large; an effect the other way counts as inactive or inconclusive.

Columns and labels:
[1] = qHTS for Activators of Parkin Expression: LOPAC Validation Assay (NLuc Reporter) (AID 720572;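 note: 0% = DMSO and 100% = positive control compound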)
Method in brief: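 Neuronal cells with a Parkin promoter-driven FLuc/NLuc coincidence reporter were treated 24 h at 37 C in 7-point dose response (LOPAC). NLuc luminescence read after FLuc; signals normalized to DMSO and positive control (100%).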

[2] = qHTS for Activators of Parkin Expression: LOPAC Validation Assay (FLuc Reporter) (AID 720573;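 note: 0% = DMSO and 100% = positive control compounds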)
Method in brief: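 Readout is FLuc luminescence from neuronal reporter cells (Parkin promoter, FLuc plus NLuc) after 24 h compound exposure in dose response. Values normalized to neutral DMSO and positive-control compounds.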

[3] = target: T1, Hexokinase-4 (Homo sapiens) + Glucokinase regulatory protein (Homo sapiens) (UniProt P35557+Q14397); test: qHTS assay for inhibitors of recombinant human GCK-GKRP interaction: Diaphorase-coupled assay (AID 743205)
Method in brief: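 Signal derives from resorufin generated by diaphorase, linked to GCK turnover of glucose (5 mM) and ATP (0.4 mM). Enzyme complex was added after a 20-minute compound preincubation and monitored for 30 minutes.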

[4] = target: T1, Hexokinase-4 (Homo sapiens) + Glucokinase regulatory protein (Homo sapiens); test: qHTS assay for inhibitors of recombinant human GCK-GKRP interaction: ADP-Glo assay (AID 743206);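 note: plate controls were DMSO plus enzyme for no effect and no enzyme for full effect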
Method in brief: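 GST-GCK and FLAG-GKRP (15 nM each in the dispensed mix, with 2 uM S6P) react with 0.4 mM ATP and 5 mM glucose (final) in Hepes pH 7.6 for 60 min at room temperature. ADP is measured by ADP-Glo luminescence.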

[5] = target: T1, Hexokinase-4 (Homo sapiens) + Glucokinase regulatory protein (Homo sapiens); test: qHTS assay for inhibitors of recombinant human GCK-GKRP interaction: HTRF assay (AID 743207);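 note: 0% = DMSO with GCK present and -100% = DMSO wells lacking GCK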
Method in brief: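 Titration screening format: recombinant GST-GCK and FLAG-GKRP at 5 nM, S6P at 2 uM, labelled anti-tag antibodies, 60 min at RT, dual-wavelength HTRF readout.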

[6] = qHTS assay for small molecule agonists of the antioxidant response element (ARE) signaling pathway measured by Nrf2-dependant transcriptional activity (AID 720636; active = well fitted curve in the direction sought with a large enough effect in the repeat runs; an effect the other way counts as inactive or inconclusive;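 note: HepG2 cells with an ARE-driven luciferase reporter; % of control where 0% means no effect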)
Method in brief: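 Nrf2-dependent transcription is measured in ARE-luc HepG2 cells: compound is applied for 16 hr at 37 C after a 6 hr attachment period, and luciferase activity is quantified by luminescence using ONE-Glo.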

[7] = qHTS assay for small molecule antagonists of the retinoid-related orphan receptor gamma (ROR-gamma) signaling pathway - cell viability counter screen (AID 720652; active = well fitted curve in the direction sought with a large enough effect in the repeat runs; an effect the other way counts as inactive or inconclusive;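 note: CHO reporter cells with doxycycline-induced ROR-gamma expression; series mostly up to about 92 µM; compound exposure lasted 16 hr before ATP read; % is set by controls: 0 for no effect and ±100 for the full control effect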)
Method in brief: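 CHO cells carrying TET-inducible ROR and RORE-luciferase reporter, plated 5 hr, then dosed with compound plus doxycycline. After 16 hr at 37 C, viability read as intracellular ATP by CellTiter-Glo luminescence.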

[8] = qHTS assay for small molecule agonists of the antioxidant response element (ARE) signaling pathway measured by Nrf2-dependant transcriptional activity - cell viability counter screen (AID 720653; active = well fitted curve in the direction sought with a large enough effect in the repeat runs; an effect the other way counts as inactive or inconclusive; note: % is set by controls: 0 for no effect and ±100 for the full control effect); conditions: ARE-bla HepG2 viability, CellTiter-Glo ATP luminescence, 16 h; max response: stronger effect = lower value
Method in brief: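 ARE-bla HepG2 cells treated with compounds for 16 h at 37C; this counter screen measures viability as intracellular ATP by CellTiter-Glo luminescence after 30 min at room temperature.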

[9] = qHTS assay for cell viability of HEK293 cells (AID 743288); conditions: ATP luminescence (CellTiter-Glo), 18 h; max response: stronger effect = lower value; note: % is set by controls: 0 for no effect and ±100 for the full control effect; nearly all actives have a fitted effect of over 50% in size
Method in brief: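 Luminescent ATP quantitation served as the viability read-out. Cells (parental HEK293, 2,000/well) received compounds after at least 5 h at 37 C and were exposed for 18 h before a 30 min room-temperature reagent step.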

[10] = qHTS Assay for Identifying Gametocytocidal Compounds (AID 743244);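 note: % is set by controls: 0 for no effect and ±100 for the full control effect; actives lower the fluorescent signal which means gametocytes are killed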; conditions: P. falciparum 3D7 stage III-V gametocytes, alamarBlue, 72 h; max response: stronger effect = lower value
Method in brief: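 Stage III–V gametocytes of P. falciparum 3D7 were seeded at 20,000 cells/well onto pre-dispensed compounds. After 72 h, 37 °C, 5% CO2, alamarBlue was added for another 24 h.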

T1 sequence (P35557 whole entry, looked up): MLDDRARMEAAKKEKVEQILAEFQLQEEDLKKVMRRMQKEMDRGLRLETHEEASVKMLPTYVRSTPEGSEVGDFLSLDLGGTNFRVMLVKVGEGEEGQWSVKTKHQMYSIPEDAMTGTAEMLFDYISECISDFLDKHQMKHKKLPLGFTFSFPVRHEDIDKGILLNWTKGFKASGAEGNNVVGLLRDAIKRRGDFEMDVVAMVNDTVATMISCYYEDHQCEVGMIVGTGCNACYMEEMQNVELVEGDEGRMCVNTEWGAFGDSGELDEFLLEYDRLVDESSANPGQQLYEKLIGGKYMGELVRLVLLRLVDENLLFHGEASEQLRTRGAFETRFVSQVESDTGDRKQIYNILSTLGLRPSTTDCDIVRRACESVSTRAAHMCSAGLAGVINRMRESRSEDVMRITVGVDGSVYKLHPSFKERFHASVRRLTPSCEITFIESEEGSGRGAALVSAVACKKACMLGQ
T1 sequence (Q14397 whole entry, looked up): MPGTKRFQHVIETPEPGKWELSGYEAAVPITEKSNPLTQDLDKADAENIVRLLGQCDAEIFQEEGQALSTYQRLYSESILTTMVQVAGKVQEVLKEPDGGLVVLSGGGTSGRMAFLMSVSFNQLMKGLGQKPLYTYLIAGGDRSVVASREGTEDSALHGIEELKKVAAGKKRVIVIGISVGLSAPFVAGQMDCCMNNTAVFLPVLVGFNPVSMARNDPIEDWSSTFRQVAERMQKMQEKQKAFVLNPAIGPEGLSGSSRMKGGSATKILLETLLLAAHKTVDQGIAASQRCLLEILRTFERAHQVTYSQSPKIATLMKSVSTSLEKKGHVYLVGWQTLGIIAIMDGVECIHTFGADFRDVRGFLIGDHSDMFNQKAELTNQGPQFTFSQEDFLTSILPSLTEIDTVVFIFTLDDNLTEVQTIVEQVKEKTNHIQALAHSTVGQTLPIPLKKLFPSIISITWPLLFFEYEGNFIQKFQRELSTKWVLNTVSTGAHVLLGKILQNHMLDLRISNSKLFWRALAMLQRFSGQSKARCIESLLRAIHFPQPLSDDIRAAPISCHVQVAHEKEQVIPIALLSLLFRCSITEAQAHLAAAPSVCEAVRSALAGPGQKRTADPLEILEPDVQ

CC(N)c1cccc(Cl)c1Cl (configuration not stated)
inactive: Potency [1] | outcome [2] | Potency [3] | outcome [4] | outcome [5]

CCCC[N+]1(C)C2CC(OC(=O)[C@H](CO)c3ccccc3)CC1C1OC12 (some centres not stated)
inactive: Potency [1] | outcome [2] | Potency [3] | outcome [4] | outcome [5]

CC(=O)OCC1=C(C(=O)O)N2C(=O)[C@@H](NC(=O)CCC[C@@H](N)C(=O)O)[C@H]2SC1
inactive: Potency [1] | outcome [2] | Potency [3] | outcome [4] | outcome [5]

CC(C)(C)c1o[nH]c(=O)c1CC(N)C(=O)O (configuration not stated)
inactive: Potency [1] | outcome [2] | Potency [3] | outcome [4] | outcome [5]

NC(N)=NOCC[C@H](N)C(=O)O
inactive: Potency [1] | outcome [2] | Potency [3] | outcome [4] | outcome [5]

COC(=O)N1CCN(C(=O)Cc2ccc(Cl)c(Cl)c2)C(CN2CCCC2)C1 (configuration not stated)
inactive: Potency [1] | outcome [2] | Potency [3] | outcome [4] | outcome [5]

CCN1C[C@@]2(COC)C3[C@@H](OC)C4[C@@H]1C3([C@@H]1C[C@]3(O)[C@H](OC(=O)c5ccccc5)[C@@H]1[C@]4(OC(C)=O)[C@@H](O)[C@@H]3OC)[C@H](OC)C[C@H]2O
inactive: Potency [1] | outcome [2] | Potency [3] | outcome [4] | outcome [5]

Oc1ccc2c3c1O[C@H]1c4oc5ccccc5c4C[C@@]4(O)C(C2)N(CC2CC2)CCC314 (some centres not stated)
inactive: Potency [1] | outcome [2] | Potency [3] | outcome [4] | outcome [5]

N#CCCN
inactive: Potency [1] | outcome [2] | Potency [3] | outcome [4] | outcome [5]

Cc1o[nH]c(=O)c1CC(N)C(=O)O (configuration not stated)
inactive: Potency [1] | outcome [2] | Potency [3] | outcome [4] | outcome [5]

CCCN(CCC)[C@H]1CCc2c(F)ccc(O)c2C1
inactive: Potency [1] | outcome [2] | Potency [3] | outcome [4] | outcome [5]

CCS(=O)(=O)Nc1cccc(C(=C2CCCCC2)c2cnc[nH]2)c1
inactive: Potency [1] | outcome [2] | Potency [3] | outcome [4] | outcome [5]

CC(C)(C)c1cc(C=C(C#N)C#N)cc(C(C)(C)C)c1O
inactive: Potency [1] | outcome [2] | Potency [3] | outcome [4] | outcome [5]

Cc1[nH]c2ccc(O)cc2c1CCN
inactive: Potency [1] | outcome [2] | Potency [3] | outcome [4] | outcome [5]

Cc1sc2ccccc2c1CC1=NCCN1
inactive: Potency [1] | outcome [2] | Potency [3] | outcome [4] | outcome [5]

NC(Cc1ccc(N(CCCl)CCCl)cc1)C(=O)O (configuration not stated)
inactive: Potency [1] | outcome [2] | Potency [3] | outcome [4] | outcome [5]

NNC(N)=O
inactive: Potency [1] | outcome [2] | Potency [6] | Potency [7] | max response [8] 4.7% | Potency [3] | outcome [4] | outcome [5] | max response [9] -7.58%

C[N+]1(C)C2CCC1CC(OC(=O)c1c[nH]c3ccccc13)C2 (configuration not stated)
inactive: Potency [1] | outcome [2] | Potency [3] | outcome [4] | outcome [5]

CCCCCCC(C)(C)c1ccc([C@@H]2C[C@H](O)CC[C@H]2CCCO)c(O)c1
inactive: Potency [1] | outcome [2] | Potency [3] | outcome [4] | outcome [5]

Cc1cc([C@@H]2CCCN2C)on1
inactive: Potency [1] | outcome [2] | Potency [3] | outcome [4] | outcome [5]

O=C(O)c1cc[c]([Hg][Cl])cc1
inactive: Potency [1] | outcome [2] | max response [8] 8.27% | Potency [3] | outcome [4] | outcome [5] | max response [10] 33.9% | max response [9] -11.9%

C=CCN1C[C@@H](C)N([C@H](c2ccc(C(=O)N(CC)CC)cc2)c2cccc(OC)c2)C[C@@H]1C
inactive: Potency [1] | outcome [2] | Potency [3] | outcome [4] | outcome [5]

COc1ccc2c(c1)[C@@]13CCCC[C@H]1[C@@H](C2)NCC3
inactive: Potency [1] | outcome [2] | Potency [3] | outcome [4] | outcome [5]

C=CCN1CCC23c4c5ccc(O)c4O[C@H]2C(=O)CC[C@@]3(O)C1C5 (some centres not stated)
inactive: Potency [1] | outcome [2] | Potency [3] | outcome [4] | outcome [5]

C[N+]1(C)CCOC(O)(c2ccc(-c3ccc(C4(O)C[N+](C)(C)CCO4)cc3)cc2)C1 (configuration not stated)
inactive: Potency [1] | outcome [2] | Potency [3] | outcome [4] | outcome [5]

N[C@@]1(C(=O)O)CC[C@@H](C(=O)O)C1
inactive: Potency [1] | outcome [2] | Potency [3] | outcome [4] | outcome [5]

CCCCCCCCCCCCCC(=O)O[C@@H]1[C@@H](C)[C@@]2(O)[C@@H](C=C(CO)C[C@@]3(O)C(=O)C(C)=C[C@@H]23)C2C(C)(C)[C@@]21OC(C)=O (some centres not stated)
inactive: Potency [1] | outcome [2] | Potency [3] | outcome [4] | outcome [5]

CCCN1CCc2cccc3c2[C@H]1Cc1ccc(O)c(O)c1-3
inactive: Potency [1] | outcome [2] | Potency [3] | outcome [4] | outcome [5]

COc1ccc(CNC(=O)/C=C/c2ccc3[nH]cc(CCN(C)C)c3c2)cc1
inactive: Potency [1] | outcome [2] | Potency [3] | outcome [4] | outcome [5]
